Test results: PubChem BioAssay (EPA / NIEHS)
Calls of active or inactive are those of the source. How the source made its calls: active means hit-call score of the fitted dose curve at least 0.9, where 1 is the maximum; inactive means score below 0.9.

Columns and labels:
[1] = ATG_ISRE_CIS: Attagene CIS-FACTORIAL HepG2 Assay for human Interferon Regulatory Factor 1 (IRF1) binding to an Interferon-Stimulated Response Element (ISRE) (AID 2282948); conditions: HepG2 ISRE cis-reporter (Attagene), mRNA transcription readout; actives raise or lower the signal
In short: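 Read-out: fluorescent RT-PCR products resolved by capillary electrophoresis, reporting endogenous transcription factor activity via ISRE-driven reporter mRNA in transfected HepG2 cells dosed for 24 h; gain or loss fitted relative to DMSO.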

[2] = ATG_M_32_CIS: Attagene CIS-FACTORIAL HepG2 Assay for M32 Transcription Factor (Internal Marker) (AID 2282949); conditions: HepG2 Attagene cis-factorial M32 reporter, mRNA; actives raise or lower the signal;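 further: background control marker of the multiplexed CIS panel rather than a real target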
In short: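 Transient MRTU transfection of HepG2; 24 h compound treatment; TriZol RNA, oligo(dT) RT, reporter PCR, 6-FAM primer extension, HpaI cut, CE. Gain/loss of signal vs DMSO.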

[3] = ATG_M_06_CIS: Attagene CIS-FACTORIAL HepG2 Assay for M06 Transcription Factor (Internal Marker) (AID 2282950); conditions: HepG2 Attagene CIS-FACTORIAL M06 internal marker reporter; actives raise or lower the signal
In short: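 Measured 24 h post-dosing in transiently transfected HepG2 cells, this internal-marker endpoint reports reporter mRNA via RT-PCR with fluorescent primer extension and capillary electrophoresis. DMSO served as negative control and baseline for bidirectional fitting.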

[4] = biological target: Hepatocyte nuclear factor 6 (Homo sapiens) (UniProt Q9UBC0); test: ATG_HNF6_CIS: Attagene CIS-FACTORIAL HepG2 Assay for human Hepatocyte Nuclear Factor 6 (HNF6) (AID 2282952); conditions: HepG2 Attagene cis-factorial HNF6 reporter transcription; actives raise or lower the signal
Chain of Hepatocyte nuclear factor 6 (Homo sapiens) (Q9UBC0 whole entry, looked up): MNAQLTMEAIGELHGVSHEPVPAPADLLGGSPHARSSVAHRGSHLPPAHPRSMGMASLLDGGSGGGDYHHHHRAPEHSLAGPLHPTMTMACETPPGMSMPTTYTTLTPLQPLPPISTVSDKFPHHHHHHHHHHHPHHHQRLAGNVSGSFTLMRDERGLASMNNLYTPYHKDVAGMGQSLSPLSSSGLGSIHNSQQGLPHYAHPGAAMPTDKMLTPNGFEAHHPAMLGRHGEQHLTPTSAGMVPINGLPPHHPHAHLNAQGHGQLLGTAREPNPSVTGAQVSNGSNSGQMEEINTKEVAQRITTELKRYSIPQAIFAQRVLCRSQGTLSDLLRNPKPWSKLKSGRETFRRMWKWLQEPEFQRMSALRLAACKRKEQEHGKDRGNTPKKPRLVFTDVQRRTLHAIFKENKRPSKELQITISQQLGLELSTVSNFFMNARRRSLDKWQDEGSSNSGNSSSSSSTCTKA
In short: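 Endogenous factor activity read in transiently transfected HepG2 via promoter-regulated reporter transcripts. RNA harvested 24 h post-dosing, reverse-transcribed, PCR-amplified, FAM-labelled, HpaI-digested and resolved by capillary electrophoresis; fitted in both directions against DMSO.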

[5] = ATG_MRE_CIS: Attagene CIS-FACTORIAL HepG2 Assay for human Metal Responsive Element (MRE) (AID 2282954); conditions: HepG2 MRE cis-reporter transcription, Attagene multiplex; actives raise or lower the signal
In short: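 RT-PCR/capillary electrophoresis readout of reporter mRNA, 24 h post-dosing, in HepG2 cells transfected with multiplexed cis-regulated reporter constructs. Gain or loss of signal fitted bidirectionally against DMSO baseline.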

[6] = ATG_PBREM_CIS: Attagene CIS-FACTORIAL HepG2 Assay for human Phenobarbital-responsive Enhancer Module (PBREM) (AID 2282955); conditions: HepG2 PBREM cis-reporter, Attagene multiplexed transcription; actives raise or lower the signal
In short: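 Endogenous transcription factor activity was read from reporter transcripts in transiently transfected human HepG2 liver cells after 24 h dosing. RT-PCR products were fluorescently labelled, HpaI-cut and sized by capillary electrophoresis; activity fitted bidirectionally against DMSO baseline.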

[7] = biological target: Paired box protein Pax-6 (Homo sapiens) (UniProt P26367); test: ATG_Pax6_CIS: Attagene CIS-FACTORIAL HepG2 Assay for human Paired Box 6 (PAX6) (AID 2282956); conditions: HepG2 CIS-FACTORIAL PAX6 reporter transcription, RNA readout; actives raise or lower the signal
Chain of Paired box protein Pax-6 (Homo sapiens) (P26367 whole entry, looked up): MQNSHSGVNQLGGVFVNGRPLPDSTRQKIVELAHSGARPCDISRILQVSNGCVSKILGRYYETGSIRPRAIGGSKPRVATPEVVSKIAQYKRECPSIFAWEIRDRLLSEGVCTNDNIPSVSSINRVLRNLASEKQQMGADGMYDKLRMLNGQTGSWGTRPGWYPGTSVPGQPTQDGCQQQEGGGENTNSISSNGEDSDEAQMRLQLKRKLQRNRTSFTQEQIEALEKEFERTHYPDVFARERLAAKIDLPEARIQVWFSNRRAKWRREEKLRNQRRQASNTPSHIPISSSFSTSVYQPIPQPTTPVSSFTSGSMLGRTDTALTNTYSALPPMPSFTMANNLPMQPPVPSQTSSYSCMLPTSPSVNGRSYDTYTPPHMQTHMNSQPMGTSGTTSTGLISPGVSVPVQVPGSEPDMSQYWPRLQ
In short: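 Readout: reporter transcript fluorescence after RT-PCR and capillary electrophoresis. Cells: HepG2, transiently transfected with cis-regulated MRTUs. Exposure 24 h. Gain or loss of signal fitted bidirectionally relative to DMSO.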

[8] = ATG_PXRE_CIS: Attagene CIS-FACTORIAL HepG2 Assay for human Pregnane X Receptor Element (PXRE) (AID 2282957); conditions: HepG2 Attagene CIS-FACTORIAL PXRE reporter, mRNA; actives raise or lower the signal
In short: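 Reporter transcripts under endogenous PXR-responsive cis-regulation quantified from total RNA of transfected HepG2 cells 24 h post-dosing, via RT-PCR with fluorescent primer extension and capillary electrophoresis. Gain or loss of signal fitted against DMSO baseline.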

[9] = ATG_Sox_CIS: Attagene CIS-FACTORIAL HepG2 Assay for human SRY-box transcription factor (SOX) (AID 2282960); conditions: HepG2 Attagene cis-factorial SOX reporter, mRNA; actives raise or lower the signal
In short: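 Reporter transcripts, measured by RT-PCR and capillary electrophoresis of labelled fragments, report endogenous SOX transcription factor activity. Transiently transfected human HepG2 cells receive chemical for 24 h; changes in either direction are fitted relative to DMSO.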

[10] = biological target: Transcription factor Sp1 (Homo sapiens) (UniProt P08047); test: ATG_Sp1_CIS: Attagene CIS-FACTORIAL HepG2 Assay for human Specificity Protein 1 (Sp1) (AID 2282961); conditions: HepG2 Sp1 cis-reporter transcription, actives raise or lower the signal
Chain of Transcription factor Sp1 (Homo sapiens) (P08047 whole entry, looked up): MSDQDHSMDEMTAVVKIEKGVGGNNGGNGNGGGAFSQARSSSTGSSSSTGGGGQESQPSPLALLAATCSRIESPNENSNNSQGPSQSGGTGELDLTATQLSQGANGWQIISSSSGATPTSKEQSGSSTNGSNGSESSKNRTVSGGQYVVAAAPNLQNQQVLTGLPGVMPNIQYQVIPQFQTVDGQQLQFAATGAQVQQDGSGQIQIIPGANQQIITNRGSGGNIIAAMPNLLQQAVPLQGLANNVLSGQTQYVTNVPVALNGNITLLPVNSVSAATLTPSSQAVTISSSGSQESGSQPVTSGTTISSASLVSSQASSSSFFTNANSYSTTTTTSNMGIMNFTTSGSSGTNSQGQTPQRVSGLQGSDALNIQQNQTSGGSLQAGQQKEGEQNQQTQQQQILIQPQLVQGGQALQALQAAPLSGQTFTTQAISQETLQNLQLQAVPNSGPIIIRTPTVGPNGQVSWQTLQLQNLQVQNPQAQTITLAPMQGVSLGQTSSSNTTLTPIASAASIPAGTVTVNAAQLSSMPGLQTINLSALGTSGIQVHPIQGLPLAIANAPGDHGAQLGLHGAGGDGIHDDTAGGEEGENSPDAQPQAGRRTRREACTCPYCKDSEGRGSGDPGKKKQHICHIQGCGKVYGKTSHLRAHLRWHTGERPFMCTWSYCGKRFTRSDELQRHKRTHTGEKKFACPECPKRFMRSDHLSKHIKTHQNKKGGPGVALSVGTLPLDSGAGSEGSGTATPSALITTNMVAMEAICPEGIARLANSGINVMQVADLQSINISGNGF
In short: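 Read-out is reporter transcript level, measured by RT-PCR and fluorescent capillary electrophoresis after 24 h chemical treatment. System: transiently transfected HepG2 cells reporting endogenous transcription factor activity; gain or loss fitted against DMSO baseline.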

[11] = biological target: Signal transducer and activator of transcription 3 (Homo sapiens) (UniProt P40763); test: ATG_STAT3_CIS: Attagene CIS-FACTORIAL HepG2 Assay for human Signal Transducer and Activator of Transcription 3 (STAT3) (AID 2282963); conditions: HepG2, Attagene cis-factorial STAT3 reporter transcription; actives raise or lower the signal
Chain of Signal transducer and activator of transcription 3 (Homo sapiens) (P40763 whole entry, looked up, the tested form may be a part): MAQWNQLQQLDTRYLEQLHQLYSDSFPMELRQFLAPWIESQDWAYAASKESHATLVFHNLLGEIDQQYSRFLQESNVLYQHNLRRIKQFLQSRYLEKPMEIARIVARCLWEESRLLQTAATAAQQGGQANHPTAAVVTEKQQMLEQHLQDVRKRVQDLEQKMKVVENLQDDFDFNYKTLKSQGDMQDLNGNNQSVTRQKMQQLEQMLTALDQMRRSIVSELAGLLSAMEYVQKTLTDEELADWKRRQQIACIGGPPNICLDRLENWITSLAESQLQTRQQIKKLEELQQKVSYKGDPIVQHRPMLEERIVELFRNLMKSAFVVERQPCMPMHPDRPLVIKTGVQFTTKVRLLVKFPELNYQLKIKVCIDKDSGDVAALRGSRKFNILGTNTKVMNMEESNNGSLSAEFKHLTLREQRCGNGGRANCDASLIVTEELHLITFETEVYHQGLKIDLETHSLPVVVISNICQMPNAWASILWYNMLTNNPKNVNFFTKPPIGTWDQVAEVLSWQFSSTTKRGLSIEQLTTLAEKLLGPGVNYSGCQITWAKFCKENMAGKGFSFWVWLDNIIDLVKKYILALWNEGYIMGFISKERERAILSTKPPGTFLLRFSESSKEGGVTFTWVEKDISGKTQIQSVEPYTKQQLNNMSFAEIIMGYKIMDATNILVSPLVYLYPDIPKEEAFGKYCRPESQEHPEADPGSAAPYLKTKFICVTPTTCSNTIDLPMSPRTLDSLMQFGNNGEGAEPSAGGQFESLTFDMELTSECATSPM
In short: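 Readout: fluorescent reporter mRNA fragments resolved by capillary electrophoresis. Setup: HepG2 transfected with MRTUs reporting endogenous transcription-factor activity, dosed 24 h. Gain or loss of signal fitted bidirectionally against DMSO control.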

[12] = ATG_TA_CIS: Attagene CIS-FACTORIAL HepG2 Assay for human TA Basal Promoter (AID 2282964); conditions: HepG2 Attagene CIS-factorial TA basal promoter reporter; actives raise or lower the signal
In short: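 Cis-factorial format in HepG2: reporters report endogenous factors, not chimeric Gal4 fusions. After 24 h treatment, reporter transcripts were measured by RT-PCR-capillary electrophoresis fluorescence, analysed bidirectionally versus DMSO.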

[13] = ATG_TCF_b_cat_CIS: Attagene CIS-FACTORIAL HepG2 Assay for human T-Cell-Factor with beta-catenin (TCF/b-cat) (AID 2282965); conditions: HepG2 TCF/beta-catenin cis-reporter transcription, actives raise or lower the signal
In short: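 HepG2, transient MRTU transfection, cis-element-driven reporters (endogenous TFs). 24 h compound exposure. Readout: reporter mRNA by RT-PCR + 6-FAM primer extension, HpaI digest, capillary electrophoresis. Gain/loss fit vs DMSO baseline.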

[14] = ATG_GRE_CIS: Attagene CIS-FACTORIAL HepG2 Assay for human Glucocorticoid Response Elements (GRE) (AID 2282947); conditions: HepG2 GRE cis-reporter, Attagene multiplex mRNA; actives raise or lower the signal
In short: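 Read-out: fluorescent reporter-transcript fragments separated by capillary electrophoresis after RT-PCR. Transiently transfected HepG2 cells carrying cis-element-driven reporter units were dosed for 24 h; gain or loss of signal fitted against DMSO control.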

[15] = biological target: Hypoxia-inducible factor 1-alpha (Homo sapiens) (UniProt Q16665); test: ATG_HIF1a_CIS: Attagene CIS-FACTORIAL HepG2 Assay for human Hypoxia Inducible Factor 1 (HIF1A) (AID 2282951); conditions: HepG2 Attagene cis-factorial HIF1a reporter transcription; actives raise or lower the signal
Chain of Hypoxia-inducible factor 1-alpha (Homo sapiens) (Q16665 whole entry, looked up): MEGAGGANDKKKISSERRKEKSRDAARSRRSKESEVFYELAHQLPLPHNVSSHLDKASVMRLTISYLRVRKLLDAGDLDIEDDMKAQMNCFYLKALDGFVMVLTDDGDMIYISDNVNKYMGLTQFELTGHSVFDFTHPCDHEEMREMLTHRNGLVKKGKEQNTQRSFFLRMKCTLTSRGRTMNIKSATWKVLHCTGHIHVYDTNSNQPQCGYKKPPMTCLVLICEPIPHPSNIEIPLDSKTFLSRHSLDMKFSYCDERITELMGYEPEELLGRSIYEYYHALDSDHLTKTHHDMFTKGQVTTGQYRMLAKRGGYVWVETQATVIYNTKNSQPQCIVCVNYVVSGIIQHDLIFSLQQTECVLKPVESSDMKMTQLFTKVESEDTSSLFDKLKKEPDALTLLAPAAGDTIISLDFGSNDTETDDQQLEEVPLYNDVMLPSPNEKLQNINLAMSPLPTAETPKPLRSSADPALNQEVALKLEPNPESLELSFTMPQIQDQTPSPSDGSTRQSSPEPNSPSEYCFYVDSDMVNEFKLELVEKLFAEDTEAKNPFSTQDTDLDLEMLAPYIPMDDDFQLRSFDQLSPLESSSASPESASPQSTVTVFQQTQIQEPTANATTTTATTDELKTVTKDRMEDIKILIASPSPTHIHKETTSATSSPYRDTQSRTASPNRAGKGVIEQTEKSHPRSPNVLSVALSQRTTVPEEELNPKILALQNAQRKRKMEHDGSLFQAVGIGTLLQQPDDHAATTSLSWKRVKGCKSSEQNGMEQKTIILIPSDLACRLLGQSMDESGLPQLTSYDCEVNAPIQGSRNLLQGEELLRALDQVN
In short: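 Activity is fitted in both directions relative to DMSO. Reporter transcripts are read by RT-PCR, fluorescent primer extension and capillary electrophoresis after 24 h chemical treatment. The cells are HepG2 carrying transiently transfected cis-element-driven reporter units responding to endogenous factors.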

[16] = ATG_PPRE_CIS: Attagene CIS-FACTORIAL HepG2 Assay for human Peroxisome Proliferator-activated Response Element (PPRE) (AID 2282958); conditions: HepG2 PPRE cis-element reporter, Attagene transcription factor profiling; actives raise or lower the signal
In short: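 Endogenous PPRE-driven transcription is measured in HepG2 cells carrying transfected multi-reporter constructs. Reporter transcripts are quantified by RT-PCR, HpaI digestion and capillary electrophoresis 24 h after dosing. DMSO baseline, bidirectional fit.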

[17] = ATG_RORE_CIS: Attagene CIS-FACTORIAL HepG2 Assay for human RAR-related Orphan Receptor Element (RORE) (AID 2282959); conditions: HepG2 Attagene cis-factorial RORE reporter, mRNA; actives raise or lower the signal
In short: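 RORE reporter transcripts reflecting endogenous factor activity were read after 24 h compound exposure of transfected HepG2 cells, using reverse transcription, PCR, fluorescent labelling and capillary electrophoresis sizing. Gain or loss fitted against DMSO.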

[18] = biological target: Heat shock factor protein 1 (Homo sapiens) (UniProt Q00613); test: ATG_HSE_CIS: Attagene CIS-FACTORIAL HepG2 Assay for human Heat Shock Transcription Factor 1 (HSE) (AID 2282953); conditions: HepG2 HSE cis-reporter, Attagene RNA transcription; actives raise or lower the signal
Chain of Heat shock factor protein 1 (Homo sapiens) (Q00613 whole entry, looked up): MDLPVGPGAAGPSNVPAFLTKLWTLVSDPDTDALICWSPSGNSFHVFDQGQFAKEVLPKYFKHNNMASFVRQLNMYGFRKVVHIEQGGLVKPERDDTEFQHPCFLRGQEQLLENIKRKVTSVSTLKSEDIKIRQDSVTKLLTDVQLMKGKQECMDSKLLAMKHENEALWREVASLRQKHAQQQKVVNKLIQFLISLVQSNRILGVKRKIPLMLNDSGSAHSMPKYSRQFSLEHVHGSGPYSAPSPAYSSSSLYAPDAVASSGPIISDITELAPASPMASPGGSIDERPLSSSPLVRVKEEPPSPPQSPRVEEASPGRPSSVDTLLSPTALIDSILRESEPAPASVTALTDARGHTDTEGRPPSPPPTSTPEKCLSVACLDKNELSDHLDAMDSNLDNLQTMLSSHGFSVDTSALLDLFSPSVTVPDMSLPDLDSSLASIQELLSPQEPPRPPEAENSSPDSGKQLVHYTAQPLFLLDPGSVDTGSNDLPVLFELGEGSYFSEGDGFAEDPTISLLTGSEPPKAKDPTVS
In short: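 Reporter mRNA induction in HepG2 is measured 24 h after dosing, using transiently transfected multiplexed cis-regulated reporter units. Signal comes from capillary electrophoresis of labelled RT-PCR products, with DMSO as negative control.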

[19] = ATG_SREBP_CIS: Attagene CIS-FACTORIAL HepG2 Assay for human Sterol Regulatory Element Binding (SREBP) (AID 2282962); conditions: HepG2 Attagene cis-factorial SREBP reporter, mRNA; actives raise or lower the signal
In short: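 Readout: fluorescent reporter-transcript peaks resolved by capillary electrophoresis after RT-PCR. Cells were human HepG2 carrying transfected cis-promoter reporter constructs, dosed for 24 h. Gain or loss of signal was fitted against DMSO controls.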

Measured: AC50

O=C(Nc1ccc2c(O)c(N=Nc3ccc(N=Nc4ccc(S(=O)(=O)O)cc4)cc3)c(S(=O)(=O)O)cc2c1)c1ccccc1
not listed: [14] | [15] | [16] | [17] | [18] | [19]
inactive: all other assays above

C[C@H]1C[C@@H](O)CC(C)(C)C1
active: [8] 68.4 µM
not listed: [1] | [18] | [19]
inactive: all other assays above

CC(=O)OCCCc1ccccc1
active: [8] 27.4 µM
not listed: [6] | [14] | [15] | [16]
inactive: all other assays above

CC(C)CCCCCCc1ccc(OCCOCCO)cc1
not listed: [4] | [8] | [14] | [16] | [17]
inactive: all other assays above

CCCC(=O)C(CC)Sc1ccoc1C (centres undefined)
not listed: [8] | [14] | [16]
inactive: all other assays above

Cc1ncc([N+](=O)[O-])n1CCO
not listed: [14] | [15] | [19]
inactive: all other assays above

O=[N+]([O-])c1cccc(Cl)c1
not listed: [6] | [14] | [17]
inactive: all other assays above

Nc1c(Cl)cc(Cl)cc1[N+](=O)[O-]
active: [8] 27.7 µM
not listed: [1] | [11] | [14] | [16] | [17] | [18]
inactive: all other assays above

CC(C)C(OC(=O)c1ccccc1)C(C)(C)COC(=O)c1ccccc1 (centres undefined)
not listed: [1] | [5] | [8] | [14] | [17]
inactive: all other assays above

Cc1[nH]c(=O)c(C#N)cc1-c1ccncc1
not listed: [1] | [6] | [13] | [14] | [15] | [17]
inactive: all other assays above

Nc1c(S(=O)(=O)O)cc(Br)c2c1C(=O)c1ccccc1C2=O
active: [5] 58 µM | [8] 22.4 µM | [17] 100 µM | [12] 100 µM
not listed: [6] | [13] | [14] | [16] | [19]
inactive: all other assays above

CS(=O)(=O)OCCCCOS(C)(=O)=O
active: [8] 55.8 µM
not listed: [6] | [13] | [14]
inactive: all other assays above

CC(C)NCC(O)COc1ccc(CC(N)=O)cc1 (centres undefined)
not listed: [6] | [14] | [15] | [16]
inactive: all other assays above

OCC(O)c1ccccc1 (centres undefined)
not listed: [6] | [13] | [14] | [16] | [18]
inactive: all other assays above

Brc1ccc(Br)c(Br)c1
not listed: [6] | [14] | [16] | [18]
inactive: all other assays above

CC/C=C\CCOC(=O)CC
not listed: [5] | [6] | [14] | [16] | [17]
inactive: all other assays above

C[C@@H]1CCN(C(=O)[C@H](CCCN=C(N)N)NS(=O)(=O)c2cccc3c2NC[C@H](C)C3)[C@@H](C(=O)O)C1
not listed: [14] | [16] | [17]
inactive: all other assays above

CCCCCCCCCCCC(=O)OCC(O)CO (centres undefined)
active: [8] 169 µM | [19] 100 µM
not listed: [1] | [5] | [13] | [14] | [16]
inactive: all other assays above
